The panel holds about 83,000 compounds, 20% with a hit somewhere; the sample as a whole holds those more often.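 Assay: single dose, 48 h. Readout: percent growth (0 = no net growth; negative = cell death). Active: <10.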 Unmarked numbers belong to inactive results. Activity calls are given as the source filed them.
What was measured:
Experiment in all cases: NCI-60 one-dose screen, 48 h (100 = growth as untreated, 0 = no growth, -100 = all killed)
Conditions in all cases: 10 µM unless noted
DU-145 prostate = test system: DU-145 prostate
K-562 leukemia = test system: K-562 leukemia
MALME-3M melanoma = test system: MALME-3M melanoma
MDA-MB-231 breast = test system: MDA-MB-231 breast
RXF 393 renal = test system: RXF 393 renal
SF-268 CNS = test system: SF-268 CNS
SF-295 CNS = test system: SF-295 CNS
SF-539 CNS = test system: SF-539 CNS
UACC-257 melanoma = test system: UACC-257 melanoma
M14 melanoma = test system: M14 melanoma

## Cc1[nH]nc2ccc3nc(-c4cn[nH]c4C(F)(F)F)c4c(c3c12)CCCC4
DU-145 prostate
  growth: 5.72% (active)
K-562 leukemia
  growth: 14.9%
MALME-3M melanoma
  growth: -24% (active)
MDA-MB-231 breast
  growth: -14.8% (active)
RXF 393 renal
  growth: -79.6% (active)
SF-268 CNS
  growth: 18%
SF-295 CNS
  growth: -12.9% (active)
SF-539 CNS
  growth: -67.2% (active)
UACC-257 melanoma
  growth: 17.8%
M14 melanoma
  growth: 3.29% (active)

## COc1ccc2c(c1)C(=O)N(C)C2C1c2c(cc3c(c2OC)OCO3)CCN1C (stereo not given)
DU-145 prostate
  growth: 73.2%
K-562 leukemia
  growth: 16.6%
MALME-3M melanoma
  growth: 33.8%
MDA-MB-231 breast
  growth: 66.7%
RXF 393 renal
  growth: 19.8%
SF-268 CNS
  growth: 66%
SF-295 CNS
  growth: 26.7%
SF-539 CNS
  growth: 45.5%
UACC-257 melanoma
  growth: 71%
M14 melanoma
  growth: 36.6%

## ClC(Cn1ncc2c(Nc3cccc(Br)c3)nc(SCCN3CCOCC3)nc21)c1ccc(Br)cc1 (stereo not given)
DU-145 prostate
  growth: 28.6%
K-562 leukemia
  growth: -37.7% (active)
MALME-3M melanoma
  growth: -38% (active)
MDA-MB-231 breast
  growth: -51.8% (active)
RXF 393 renal
  growth: -62.2% (active)
SF-268 CNS
  growth: 44.7%
SF-295 CNS
  growth: -71.3% (active)
SF-539 CNS
  growth: -79.1% (active)
UACC-257 melanoma
  growth: -42.8% (active)
M14 melanoma
  growth: -19.5% (active)

## CCc1ccccc1NC(=O)N/C(N)=N/c1nc2ccccc2s1
DU-145 prostate
  growth: -8.39% (active)
K-562 leukemia
  growth: 10.6%
MALME-3M melanoma
  growth: 5.84% (active)
MDA-MB-231 breast
  growth: -21.3% (active)
RXF 393 renal
  growth: 11.8%
SF-268 CNS
  growth: 29.6%
SF-295 CNS
  growth: -9.81% (active)
SF-539 CNS
  growth: -50.4% (active)
UACC-257 melanoma
  growth: 49.7%
M14 melanoma
  growth: 9.76% (active)

## Oc1ccc(Cl)c(Nc2nc(SCCN3CCOCC3)nc3c2cnn3CC(Cl)c2ccc(Br)cc2)c1 (stereo not given)
DU-145 prostate
  growth: 35%
K-562 leukemia
  growth: -22.9% (active)
MALME-3M melanoma
  growth: 12.2%
MDA-MB-231 breast
  growth: -3.97% (active)
RXF 393 renal
  growth: -14.2% (active)
SF-268 CNS
  growth: 40.8%
SF-295 CNS
  growth: 13%
SF-539 CNS
  growth: 29.2%
UACC-257 melanoma
  growth: 28.2%
M14 melanoma
  growth: 25%

## CCOc1ccc(-c2cc(-c3cc(C(C)C)c(O)cc3C)nn2-c2ccc(S(N)(=O)=O)cc2)cc1
DU-145 prostate
  growth: 34.6%
K-562 leukemia
  growth: 12.4%
MALME-3M melanoma
  growth: 65.8%
MDA-MB-231 breast
  growth: 37.5%
RXF 393 renal
  growth: 38.9%
SF-268 CNS
  growth: 44.1%
SF-295 CNS
  growth: 35.6%
SF-539 CNS
  growth: 11.9%
UACC-257 melanoma
  growth: 46.8%
M14 melanoma
  growth: 49.3%

## C#CCN(C)CCCOc1ccc(N(CC)C(=O)c2cc(C(C)C)c(O)cc2O)cc1Cl
DU-145 prostate
  growth: 1.4% (active)
K-562 leukemia
  growth: -26.6% (active)
MALME-3M melanoma
  growth: -51.5% (active)
MDA-MB-231 breast
  growth: -45.3% (active)
RXF 393 renal
  growth: 2.57% (active)
SF-268 CNS
  growth: 28.2%
SF-295 CNS
  growth: -2.79% (active)
SF-539 CNS
  growth: 6.42% (active)
UACC-257 melanoma
  growth: -11.6% (active)
M14 melanoma
  growth: -45.8% (active)

## COC(=O)c1cc(C(=O)C(Br)Br)n2c1ccc1c3ccccc3ccc12
DU-145 prostate
  growth: 52.2%
K-562 leukemia
  growth: 52.3%
MALME-3M melanoma
  growth: 65.6%
MDA-MB-231 breast
  growth: 67.7%
RXF 393 renal
  growth: 141%
SF-268 CNS
  growth: 68%
SF-295 CNS
  growth: 54%
SF-539 CNS
  growth: 54.9%
UACC-257 melanoma
  growth: 80.1%
M14 melanoma
  growth: 75.1%

## CCCCCCCCc1ccc(C(=O)Nc2cccc(O)c2)cc1
DU-145 prostate
  growth: 80.1%
K-562 leukemia
  growth: 22.6%
MALME-3M melanoma
  growth: 77.1%
MDA-MB-231 breast
  growth: 78.9%
RXF 393 renal
  growth: 86.6%
SF-268 CNS
  growth: 93.1%
SF-295 CNS
  growth: 75%
SF-539 CNS
  growth: 79.7%
UACC-257 melanoma
  growth: 79.3%
M14 melanoma
  growth: 76.4%

## COc1ccc(NC2=C(I)C(=O)C(C)=C(C)C2=O)cc1
DU-145 prostate
  growth: 86.2%
K-562 leukemia
  growth: 1.44% (active)
MALME-3M melanoma
  growth: 77.7%
MDA-MB-231 breast
  growth: -8.44% (active)
RXF 393 renal
  growth: 58.6%
SF-268 CNS
  growth: 45.3%
SF-295 CNS
  growth: 79%
SF-539 CNS
  growth: -28.1% (active)
UACC-257 melanoma
  growth: -14.2% (active)
M14 melanoma
  growth: 96.1%

## O=C1NC(=S)/C(=C/c2cn(-c3ccccc3)nc2-c2ccccc2)S1
DU-145 prostate
  growth: 34.4%
K-562 leukemia
  growth: 22.2%
MALME-3M melanoma
  growth: 10.4%
MDA-MB-231 breast
  growth: 39.5%
RXF 393 renal
  growth: 9.95% (active)
SF-268 CNS
  growth: 36.4%
SF-295 CNS
  growth: 17%
SF-539 CNS
  growth: 22.5%
UACC-257 melanoma
  growth: 6.05% (active)
M14 melanoma
  growth: 25%

## CS(=O)(=O)Nc1cc(-c2ccc3ncnc(Nc4ccc(OCc5cccnc5)c(Cl)c4)c3c2)cnc1Cl
DU-145 prostate
  growth: 16.5%
K-562 leukemia
  growth: 9.57% (active)
MALME-3M melanoma
  growth: -34.8% (active)
MDA-MB-231 breast
  growth: -57.9% (active)
RXF 393 renal
  growth: 0.962% (active)
SF-268 CNS
  growth: 14.6%
SF-295 CNS
  growth: -14.9% (active)
SF-539 CNS
  growth: -38% (active)
UACC-257 melanoma
  growth: 1.79% (active)
M14 melanoma
  growth: 2.98% (active)

## C=CCSc1nnc(-c2ccc(-c3nc4ccc(Cl)cc4[nH]3)cc2)o1
DU-145 prostate
  growth: 85%
K-562 leukemia
  growth: 19.5%
MALME-3M melanoma
  growth: 39.3%
MDA-MB-231 breast
  growth: 41.2%
RXF 393 renal
  growth: 53.1%
SF-268 CNS
  growth: 75.7%
SF-295 CNS
  growth: 58.2%
SF-539 CNS
  growth: 56.3%
UACC-257 melanoma
  growth: 68.2%
M14 melanoma
  growth: 28.7%

## COc1ccc2[nH]c(=O)c(CSc3ccccc3Nc3nccc(-c4ccc(Cl)cc4)n3)cc2c1
DU-145 prostate
  growth: 48.7%
K-562 leukemia
  growth: 39.7%
MALME-3M melanoma
  growth: 32.1%
MDA-MB-231 breast
  growth: 60.9%
RXF 393 renal
  growth: -4.36% (active)
SF-268 CNS
  growth: 55.1%
SF-295 CNS
  growth: 32.8%
SF-539 CNS
  growth: 21.7%
UACC-257 melanoma
  growth: 73.4%
M14 melanoma
  growth: 68.5%

## OC1CCC(Cn2c(C(F)(F)F)cc3c(Cl)ncnc32)CC1 (stereo not given)
DU-145 prostate
  growth: 10.5%
K-562 leukemia
  growth: -3.95% (active)
MALME-3M melanoma
  growth: 79.3%
MDA-MB-231 breast
  growth: 2.76% (active)
RXF 393 renal
  growth: 63.1%
SF-268 CNS
  growth: -36.4% (active)
SF-295 CNS
  growth: 75.6%
SF-539 CNS
  growth: 75.6%
UACC-257 melanoma
  growth: 9.12% (active)
M14 melanoma
  growth: -44.1% (active)

## COc1ccc2nc(NC(=O)c3ccc(N(C)C)cc3)sc2c1
DU-145 prostate
  growth: 83.4%
K-562 leukemia
  growth: 60.2%
MALME-3M melanoma
  growth: 72.7%
MDA-MB-231 breast
  growth: 92.7%
RXF 393 renal
  growth: 110%
SF-268 CNS
  growth: 90.2%
SF-295 CNS
  growth: 59%
SF-539 CNS
  growth: 90%
UACC-257 melanoma
  growth: 80.6%
M14 melanoma
  growth: 87.4%

## CN1CCN(C(=O)Oc2cc3c(c4ccccc24)[C@H](CCl)CN3C(=O)c2cc3cc(OCCCN4CCC4)ccc3[nH]2)[C@H]2CSSC[C@H]21
DU-145 prostate
  growth: -3.53% (active)
K-562 leukemia
  growth: 3.04% (active)
MALME-3M melanoma
  growth: -64.8% (active)
MDA-MB-231 breast
  growth: -14.8% (active)
RXF 393 renal
  growth: -78.8% (active)
SF-268 CNS
  growth: -9.36% (active)
SF-295 CNS
  growth: -6.36% (active)
SF-539 CNS
  growth: -75.2% (active)
UACC-257 melanoma
  growth: -15.6% (active)
M14 melanoma
  growth: -75.2% (active)

## N#Cc1c(-c2ccc(F)cc2)nc(SCc2ccccc2)nc1N1CCNCC1
DU-145 prostate
  growth: -79.8% (active)
K-562 leukemia
  growth: -22% (active)
MALME-3M melanoma
  growth: -97.3% (active)
MDA-MB-231 breast
  growth: -98.5% (active)
RXF 393 renal
  growth: -94.8% (active)
SF-268 CNS
  growth: -31.2% (active)
SF-295 CNS
  growth: -83% (active)
SF-539 CNS
  growth: -99.4% (active)
UACC-257 melanoma
  growth: -93.2% (active)
M14 melanoma
  growth: -90.2% (active)

## c1n[nH]cc1-c1nc2ccc3[nH]ncc3c2c2c1CC1(CC2)COC1
DU-145 prostate
  growth: 62.7%
K-562 leukemia
  growth: 33.9%
MALME-3M melanoma
  growth: 29%
MDA-MB-231 breast
  growth: 69.5%
RXF 393 renal
  growth: -2.43% (active)
SF-268 CNS
  growth: 63.6%
SF-295 CNS
  growth: 104%
SF-539 CNS
  growth: 26.6%
UACC-257 melanoma
  growth: 66.4%
M14 melanoma
  growth: 31.9%

## COC(=O)CSC1=C(C)C(=O)C(OC)=C(OC)C1=O
DU-145 prostate
  growth: 103%
K-562 leukemia
  growth: 13.6%
MALME-3M melanoma
  growth: 89.9%
MDA-MB-231 breast
  growth: 85.4%
RXF 393 renal
  growth: 105%
SF-268 CNS
  growth: 100%
SF-295 CNS
  growth: 106%
SF-539 CNS
  growth: 98.1%
UACC-257 melanoma
  growth: 78.1%
M14 melanoma
  growth: 91.1%

## NNc1ncnc2sc3c(c12)CCN(Cc1ccccc1)C3
DU-145 prostate
  growth: 61.7%
K-562 leukemia
  growth: 19%
MALME-3M melanoma
  growth: 70.4%
MDA-MB-231 breast
  growth: 40.8%
RXF 393 renal
  growth: 69.3%
SF-268 CNS
  growth: 43.8%
SF-295 CNS
  growth: 45.2%
SF-539 CNS
  growth: 52.8%
UACC-257 melanoma
  growth: 47%
M14 melanoma
  growth: 62.9%

## Cc1nc2sccn2c1-c1nnc(SCC(C)C)o1
DU-145 prostate
  growth: 99.1%
K-562 leukemia
  growth: 52.7%
MALME-3M melanoma
  growth: 97.8%
MDA-MB-231 breast
  growth: 87.1%
RXF 393 renal
  growth: 104%
SF-268 CNS
  growth: 88.5%
SF-295 CNS
  growth: 86.1%
SF-539 CNS
  growth: 93.3%
UACC-257 melanoma
  growth: 98.7%
M14 melanoma
  growth: 99.9%

## N#CC1=C(c2ccco2)Nc2c(c(-c3ccccc3)nn2-c2ccccc2)C12C(=O)Nc1ccc(Cl)cc12 (stereo not given)
DU-145 prostate
  growth: 42.3%
K-562 leukemia
  growth: 9.86% (active)
MALME-3M melanoma
  growth: 22.3%
MDA-MB-231 breast
  growth: -4.25% (active)
RXF 393 renal
  growth: 57.9%
SF-268 CNS
  growth: 11%
SF-295 CNS
  growth: 6.91% (active)
SF-539 CNS
  growth: -30.3% (active)
UACC-257 melanoma
  growth: 56.4%
M14 melanoma
  growth: 22.4%

From PubChem BioAssay (NCI)
